Test results reported in PubChem BioAssay (NCI).
The panel holds about 83,000 compounds, 20% with a hit somewhere; the sample as a whole holds those more often.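 Note: values are percent growth. 100 is the growth of untreated cells, values between 100 and 0 indicate rising inhibition; between -100 and 0 indicates cell death.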 A number with no mark means an inactive call. Calls of active or inactive are those of the source. The calls were made as follows: active = growth percent below 10; inactive = the rest.

The compounds below were run on SK-MEL-28 melanoma (assay: NCI-60 one-dose screen, 48 h (100 = growth as untreated, 0 = no growth, -100 = all killed)). Settings: 10 µM unless noted.
Cc1ccc(S(=O)(=O)N/N=C2\CC3CCC2(C)C3(C)C)cc1 (stereo not drawn) was tested, and the growth was 102%. For O=C(N=c1n(-c2ccccc2)nc2n1CCN2C1=NCCN1C(=O)c1ccc(Cl)cc1)c1ccc(Cl)cc1, the growth was 88.8%. In the case of O=C(NCc1ccc(Cn2c(=O)sn(-c3ccccc3)c2=O)cc1)OCc1ccc2c(Br)cc(Br)c(O)c2n1, the growth is reported as -69.9% (active). Cc1nc(Cl)c2c(n1)N(C)c1ccc(Cl)cc1C(C)C2 (stereo not drawn) showed a growth of 105%. In the case of C=C(C)[C@@H]1CC[C@]2(COCCC#N)CC[C@]3(C)[C@H](CC[C@@H]4[C@@](C)(CCCNCCC#N)[C@H](C(=C)C)CC[C@]43C)[C@@H]12, the growth is reported as -37.3% [100 µM] (active). Compound O=C(Nc1cccc(F)c1)c1cc(=O)[nH]c2cc(Br)ccc12 has a growth of 62.3%. O=C(NCCCNC(=O)OCc1ccc2c(Br)cc(Br)c(O)c2n1)OCc1ccc2c(Br)cc(Br)c(O)c2n1 was tested, and the growth was -75.9% (active). For COc1ccc(OC)c(NC=O)c1, the growth was 115%. CCN(CCNc1ccc(C)c2sc3cc(Cl)ccc3c(=O)c12)CC(C)O (stereo not drawn) was tested, and the growth was -64.5% (active). With CN(C)c1ccc(-c2ccc(-c3ccc(C(=N)N)cc3)s2)cc1 the growth was 94.1%. CC(=O)OC[C@]12CC[C@@H]([C@@H](C)C(N)=O)[C@@H]1[C@H]1CC[C@@H]3[C@@]4(C)CC[C@H](OC(C)=O)C(C)(C)[C@@H]4CC[C@@]3(C)[C@]1(C)CC2 was tested, and the growth was -73.2% [100 µM] (active). In the case of O=C(Nc1ccccc1)Nc1ccc(C(=O)/C=C/c2ccc(N3CCCC3)cc2)cc1, the growth is reported as 51.1%. With C#C[C@]1(O)CC[C@H]2[C@@H]3CC=C4c5nc(Nc6ccccn6)sc5CC[C@]4(C)[C@H]3CC[C@@]21C the growth was -68.2% (active). Work on Cn1cc(-c2nnc(-c3cn(C)c4ncccc34)o2)c2ccccc21 yielded a growth of 55.9%. In the case of O=C1C(Cl)=C(Nc2ccc3cn[nH]c3c2)C(=O)c2ccccc21, the growth is reported as -97.7% (active). COc1cc(/C=C/C(=O)/C=C/c2ccc(-n3ccnc3C)cc2)ccc1O showed a growth of 84.1%. Compound Nc1cc(Cl)cc2cccnc12 has a growth of 113%. CN(C)CCOc1ccc(/C(=C(/CCCl)c2ccccc2)c2ccccc2)cc1 was tested, and the growth was -30.3% (active). Nc1cc(N)c(N=Nc2ccc(S(=O)(=O)O)cc2)cc1N=Nc1ccc(-c2ccc(N=Nc3ccc(O)c(C(=O)O)c3)cc2)cc1 gave a growth of 106%. Cn1cc(-c2noc(-c3cn(C)c4ncc(F)cc34)n2)c2ccccc21 was tested, and the growth was 94.1%. Compound Nc1ccc(NC(=O)c2ccccc2)c2c1C(=O)c1ccccc1C2=O has a growth of 113%.

What follows are compounds tested on SK-MEL-2 melanoma in the same assay as above. Settings: 10 µM unless noted.
With COc1ccc2c(c1)c(-c1noc(-c3cn(C)c4ncc(F)cc34)n1)cn2C the growth was 94%. With O=C(N/N=C\c1cc(Cl)ccc1O)N/N=C/c1cc(Cl)ccc1O the growth was 70.6%. Compound O=C(O)c1ccccc1C(F)(F)F has a growth of 112%. CS(=O)(=O)c1cccnn1 showed a growth of 98.8%. O=C(Nc1ccc(Oc2ccc(F)cc2)c(Cl)c1)c1cccnn1 was tested, and the growth was 77.7%. CCC(Br)(CC)C(=O)c1ccc(OCC(=O)O)c(Cl)c1Cl showed a growth of 94.6%. With NC(=O)c1cccc(-c2ccc(S(=O)(=O)Nc3ccc4c(c3)N(C(=O)C3CC3)CCC4)cc2)c1 the growth was 7.54% (active). For C#CCC(C(=O)OCC)C(=O)OCC, the growth was 107%. O=[N+]([O-])c1cc(CCl)ccc1OCCBr was tested, and the growth was 106%. O=C(O)c1cn(C2CC2)c2cc(N3CCN(Cc4cc(Cl)ccc4O)CC3)c(F)cc2c1=O gave a growth of 88%. Cc1ccc(C2=C/C(=C/c3ccc(Br)cc3)C(=O)N2CCc2ccc(S(N)(=O)=O)cc2)cc1 showed a growth of 98.6%. Compound COc1ccc(C(=O)/C=C/c2ccccn2)c(O)c1 has a growth of 89.6%. Cc1cc(C)c(S(=O)(=O)/N=c2/n(-c3ccccc3)nc3n2CCN3C2=NCCN2)c(C)c1 gave a growth of 104%. Compound Cc1ccc(S(=O)(=O)n2cc(C(=O)C(=O)N3CCCCC3)c3ccccc32)cc1 has a growth of 90.6%. COc1cc(C)cc2oc3oc(=N)c(C(=O)c4ccccc4)cc3c(=O)c12 showed a growth of 114%. With COc1ccc(OC)c([N+](=O)[O-])c1C(=O)CNC(C)=O the growth was 109%. For Cc1ccc(S(=O)(=O)N/N=C2\CC3CCC2(C)C3(C)C)cc1 (stereo not drawn), the growth was 76.8%. Work on O=C(N=c1n(-c2ccccc2)nc2n1CCN2C1=NCCN1C(=O)c1ccc(Cl)cc1)c1ccc(Cl)cc1 yielded a growth of 83.3%. For O=C(NCc1ccc(Cn2c(=O)sn(-c3ccccc3)c2=O)cc1)OCc1ccc2c(Br)cc(Br)c(O)c2n1, the growth was -52.4% (active). In the case of Cc1nc(Cl)c2c(n1)N(C)c1ccc(Cl)cc1C(C)C2 (stereo not drawn), the growth is reported as 96.1%. Compound C=C(C)[C@@H]1CC[C@]2(COCCC#N)CC[C@]3(C)[C@H](CC[C@@H]4[C@@](C)(CCCNCCC#N)[C@H](C(=C)C)CC[C@]43C)[C@@H]12 has a growth of 10% [100 µM]. In the case of O=C(Nc1cccc(F)c1)c1cc(=O)[nH]c2cc(Br)ccc12, the growth is reported as 41.2%. For O=C(NCCCNC(=O)OCc1ccc2c(Br)cc(Br)c(O)c2n1)OCc1ccc2c(Br)cc(Br)c(O)c2n1, the growth was -6.76% (active). Work on COc1ccc(OC)c(NC=O)c1 yielded a growth of 116%. In the case of CCN(CCNc1ccc(C)c2sc3cc(Cl)ccc3c(=O)c12)CC(C)O (stereo not drawn), the growth is reported as 40.7%. In the case of CN(C)c1ccc(-c2ccc(-c3ccc(C(=N)N)cc3)s2)cc1, the growth is reported as 107%. For CC(=O)OC[C@]12CC[C@@H]([C@@H](C)C(N)=O)[C@@H]1[C@H]1CC[C@@H]3[C@@]4(C)CC[C@H](OC(C)=O)C(C)(C)[C@@H]4CC[C@@]3(C)[C@]1(C)CC2, the growth was -77.6% [100 µM] (active). In the case of O=C(Nc1ccccc1)Nc1ccc(C(=O)/C=C/c2ccc(N3CCCC3)cc2)cc1, the growth is reported as 17.9%. With C#C[C@]1(O)CC[C@H]2[C@@H]3CC=C4c5nc(Nc6ccccn6)sc5CC[C@]4(C)[C@H]3CC[C@@]21C the growth was -29.6% (active). In the case of Cn1cc(-c2nnc(-c3cn(C)c4ncccc34)o2)c2ccccc21, the growth is reported as 34.4%. O=C1C(Cl)=C(Nc2ccc3cn[nH]c3c2)C(=O)c2ccccc21 was tested, and the growth was -28.6% (active). COc1cc(/C=C/C(=O)/C=C/c2ccc(-n3ccnc3C)cc2)ccc1O was tested, and the growth was 100%. In the case of Nc1cc(Cl)cc2cccnc12, the growth is reported as 119%. With CN(C)CCOc1ccc(/C(=C(/CCCl)c2ccccc2)c2ccccc2)cc1 the growth was 48.5%. With Nc1cc(N)c(N=Nc2ccc(S(=O)(=O)O)cc2)cc1N=Nc1ccc(-c2ccc(N=Nc3ccc(O)c(C(=O)O)c3)cc2)cc1 the growth was 103%. Cn1cc(-c2noc(-c3cn(C)c4ncc(F)cc34)n2)c2ccccc21 was tested, and the growth was 93.8%. Work on Nc1ccc(NC(=O)c2ccccc2)c2c1C(=O)c1ccccc1C2=O yielded a growth of 108%.
